Experimental data reported in the supplement of paper PMC6555819.

These sequences were tested on VDR:RXRa (NR concentration 270 nM, RXRa partner concentration 90 nM) (assay: PBM binding z-score (relative to random genomic background probes); higher = stronger binding; sequences stand for … in GC…GCGATTGACAGCGTAGAATGAAGG).
Method: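 Protein-binding microarray (Agilent 4x180K custom design, double-stranded 60-nt probes: 5' GC cap, 34-nt variable region, 24-nt constant primer region; full probe sequence given). Purified or IVT nuclear receptor:RXRα heterodimers (3:1 NR:RXRα, mostly 270:90 nM) or homodimers were incubated for 1 h in PBS with 2% milk and no ligand, then detected with Alexa488 antibodies. Fluorescence from o1-orientation probes (~5 replicates averaged) was converted to z-scores against 500 random hg19 background probes. Variable regions are seed direct-repeat (DR0–DR5) sites, all their single-nucleotide variants and half-site ablations.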

| Sequence | PBM binding z-score |
| --- | --- |
| TCTAGCAGGCCAGAGGGTCAGTCAAGAGGTACGG | 0.113 |
| GCTGCTAGGTCAACCGATGGTCAGCTAAAGCTCG | 1.54 |
| TCTTGTAGATCAATAGAGGTTCAGAAAGTGCGCT | 1.65 |
| GCTCGGAGGACAAGGTCAGAACTTTGTCCGTAGA | 1.37 |
| CCTGCTAGGGCATGGTCAGCTAATCTACAGTATG | -0.579 |
| ACTAGCTGGCCAAGTTTGGGTCACTCAAACAAAG | 0.228 |
| CGAACTGGGTCATCCAGGACAGTGAATACATTGA | 4.54 |
| AGAGTGAGGTTATTAAGATCAGGGAATTGCGGTC | 2.49 |
| CAAATTAGGTCACGAAAGGTCAAAGTCGAATGAC | 7.06 |
| GATACAGGCTCAGCTAGAGGCCAGAGTATGGAAA | -1.02 |
| TCACCAAGGTGAGCTGAGGTCGTTGATCCAACTC | 3.97 |
| TCAGACAGGTGAAGGTCACTCAGGTACGCAGTCG | 4.18 |
| GCTATTAGTTCAAAGGGCAACCGAATGATTCTCG | 2.63 |
| TTTTGTAGATCAACAGGAGGTTAAGAAAGATCGA | 0.859 |
| CCGACTGGGGAAAGGTTACCATAACGCACAGCCA | 0.901 |
| CCGACTGGGGCATATGGTTACCATAAGCCAGCCC | -0.695 |
| CTACCAAGGTGAAAAAGGTCGTTGATTACTATTC | 4.09 |
| CGAATTAGGTCATTGACAGGACAGTGAATAGTAA | 2.3 |
| ACTCGGAGGACAAAGGTCAGAGCCACGCCAGTGA | 3.43 |
| CGTCCAAGGTCAGAGAGGTCAGTGAGTGCCGAGT | 7.44 |

| Sequence | PBM binding z-score |
| --- | --- |
| ATATGTAGGTTAAGGGACATTCAGGTTGGTTCGC | 1.07 |
| CAAACTAGGTAACGAAAGGTCAAAGTCGAATGAC | 4.87 |
| CCTAATGGGCCAAAGGTCATTGATTCCAATGCTC | 4.64 |
| GCATATATGTAATACAAGGTGAAAGTCCGATTGT | 0.278 |
| TCTAGTTGGTCAAAGGTCAGACACTCGAAATGCG | 4.09 |
| GGAACGAGGGCAAAGCTGATAGCATCTGTCGACG | 0.367 |
| TCTTCTAGATCAACAGGAGGTTAAGAAAGATCGA | 0.728 |
| TCAGACTGGTGAAGGTAACTCAGGTACGCAGTCG | 0.31 |
| CAAACTAGGTCAAGGACAGTGAATCTCCGCACGC | 1.56 |
| CCTACTGGGCCAAAGGTAATTGATTCCAATGCTC | -0.387 |
| TCAGACAGCTGAAGGTAACTCAGGTACGCAGTCG | 0.484 |
| AGAATTAGGTTATTAAGATCAGGGAATTGCGGTC | 0.835 |
| GATACAGGGTCAGCTAGCGGCCAGAGTATGGAAA | 2.49 |
| CCTACTGGGCCAAGGTCAGTGATCAGTCAAAGCA | 0.692 |
| ACAGACAGGTGATGAAGGTAACTCTGGCTATCAT | 0.00307 |
| ATACCAGGGTGATCGTGAGGTCGTTGATACTAAC | 3.22 |
| TCTAGTTGTTCACGGAGGTCACACACGACGGGTA | 4.1 |
| CCTACTGGGCCAAAGGTCAATGATTCCAATGCTC | 4.04 |
| TCGAGTAGGTTAGTCGGGGCATTGAGCCAACATA | 1.89 |
| AGTCAAAGTTCACTAGGTAACGTGAGATTCAGCT | 3.88 |
